A short description of assay [1]: inhibitors of TNFa-induced NFkB p65 translocation, primary screen, imaging, HUVEC, MLSMR starter and 10KST1 sets (AID 438;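 active = inhibition above 20% together with a positive visual image hit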;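 also: compound added about 3h40 before a 20 min TNFalpha stimulation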;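 as to inhibition: signal is the nuclear over cytoplasmic p65 intensity ratio per well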). The following applies: HUVEC TNFa-induced p65 nuclear translocation; cell count: measured here: nuclei count (cytotoxicity indicator), at 2.08 µM unless noted; inhibition: at 2 µM, stronger effect = higher value unless noted.
Assay [2] can be described thus: inhibitors of mutant huntingtin aggregation, primary screen, imaging, exon1htt(103Q)mCFP cells, high-content imaging (AID 483;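 active = visual image review flags a hit and inhibition of aggregation exceeds 20%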;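 also: compound exposure lasted 3 days before fixation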;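 as to nuclei count: percent of the per-plate median nuclei count of sample wells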). The following applies: exon1htt(103Q)mCFP cell line, aggregate imaging, at 2 µM; inhibition of aggregation: stronger effect = higher value; nuclei count: measured here: cell count, toxicity.
Assay [3] in a line: inhibitors of E-selectin induction by TNFa, primary screen, imaging, HUVEC, immunofluorescence, MLSMR starter and 10KST1 sets (AID 487;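 active = visually confirmed hit in the image check and inhibition above 20%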;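 as to inhibition: signal is fraction of cell area covered by stained E-selectin grains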;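 as to nuclei count: 100% = median nuclei count of all wells on the same plate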). The following applies: HUVEC TNFalpha-induced E-selectin immunofluorescence imaging, at 2 µM; inhibition: stronger effect = higher value; nuclei count: measured here: cell number, toxicity.
A short description of assay [4]: DUSP6 inhibitors restoring Erk phosphorylation by chemical complementation, primary imaging in DUSP6-transfected HeLa (AID 609;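 active = compounds giving at least 50% inhibition in the cell-based MKP-3 phosphatase rescue imaging test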;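 as to inhibition: phospho-Erk level distribution per well compared with pooled transfected vehicle control wells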). Particulars: HeLa MKP-3 transfected, phospho-Erk imaging KS statistic, at 10 µM.
Assay [5] addresses Dual specificity protein phosphatase 6 (Homo sapiens) (UniProt Q16828). Described as above. Particulars: HeLa MKP-3 transfected, phospho-Erk imaging KS statistic, at 10 µM, stronger effect = higher value.
The target of assay [6] is Voltage-gated potassium channel subunit beta-2 (Rattus norvegicus) (UniProt P62483). The assay can be described thus: KvBeta enzyme negative modulators, primary screen, biochemical, NADPH fluorescence (AID 622;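 active = fluorescence slope higher than the sample average by over 3 SD, cut at about -0.22 in these data, passing the limit was not always enough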;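 also: slope of raw intensity against log time taken from 70 to 1610 s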). The following applies: recombinant KvBeta, 4-cyanobenzaldehyde reduction, at 10 µM, stronger effect = higher value.
Assay [7] shares this target. The assay can be described thus: KvBeta positive modulators, primary screen, biochemical, NADPH fluorescence (AID 623;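 active = NADPH fluorescence slope more negative than the mean of all samples by about 3 SD, 99.7% confidence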;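 also: fluorescence intensity change per second fitted from 20 to 320 s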). Particulars: Recombinant KvBeta, NADPH fluorescence decrease slope, 10 min; at 10 µM; stronger effect = lower value.
Assay [8] has as its target Alpha-2C adrenergic receptor (Homo sapiens) (UniProt P18825). Nature of the assay: modulators of alpha2C/GIRK thallium flux, primary screen, cell-based, HEK293 alpha2C/GIRK1/2 (AID 624;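 active = fluorescence slope after compound addition differing from the mean of all screened samples at 99.7% confidence, in either direction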;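 also: slope of fluorescence ratio to pre-addition baseline per second over 15 to 24 s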). The following applies: thallium flux BTC fluorescence, at 10 µM, actives lie on both sides.
The nature of assay [9]: inhibitors of larval lipid processing in zebrafish, primary screen, whole organism, PED6 fluorescence, gall bladder and intestine (AID 686;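 active = a full or partial loss of lipid-probe fluorescence in the fish gall bladder, intestine or both, judged by eye; inactive = no fluorescence loss, or compound toxic to the fish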;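 also: larvae 5 to 7 days old with five fish per well; signal comes from phospholipase A2 cleavage of quenched PED6 carried via bile; overnight exposure to compound and PED6 before scoring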). Particulars: Zebrafish larvae PED6 lipid processing, fluorescence scoring.
Assay [10] is described as follows: inhibitors of Chlamydomonas gravitaxis, primary screen, whole organism, Chlamydomonas reinhardtii, WT vs cilia-less mutant, absorbance, 96-well (AID 463189).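 Also: 0% = wild type cc124 cells in DMSO and 100% = ciliumless bld1 mutant cells.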 The following applies: OD600 absorbance, 2 days, at 10 µM, stronger effect = higher value.
Assay [11] in a line: inhibitors of Sendai virus-induced IRF3 signaling, primary screen, TLR/RLR signaling modifier project, cell-based, Sendai virus stimulus, luciferase, 10K MLSCN set (AID 602276;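 active = inhibition at or above 50% at 10 µM; inactive = inhibition below 50%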;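 also: firefly luciferase from ISG56 promoter only with Renilla not read in this screen; 0% = Sendai virus plus DMSO and 100% = medium plus DMSO without virus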). Particulars: HEK293 RL24 IRF3 luciferase reporter, at 10 µM, stronger effect = higher value. (In general: A reporter such as luciferase makes a cellular process visible.)
The nature of assay [12]: inhibitors of poly I:C-induced TLR3 signaling, primary screen, cell-based, poly I:C stimulus, luciferase, 10K MLSCN set (AID 602277;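 active = inhibition of the reporter signal at or above 50%; inactive = inhibition below 50%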). Particulars: HEK293-TLR3 RL24 IRF3 luciferase reporter, at 10 µM, stronger effect = higher value.
For assay [13], the target named is Muscarinic acetylcholine receptor M4 (Homo sapiens) (UniProt P08173). The assay can be described thus: compounds altering M4/GIRK thallium flux, either direction, primary screen, M4 allosteric agonist project, cell-based, HEK293 M4/GIRK, BTC-AM (AID 625;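 active = fluorescence slope after compound addition differing from the mean of all tested samples at 99.7% confidence, mostly higher but some lower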;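 also: thallium influx through GIRK channels coupled to M4 in HEK293 cells with BTC-AM dye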). The following applies: at 10 µM, actives lie on both sides.
Setting [14] is: measured here: cell density z-score.
[15] abbreviates: measured here: nuclear c-Myc green intensity z-score.
Setting [16] is: measured here: nuclear pErk red intensity z-score, stronger effect = higher value.

Data on five compounds can be found in PubChem BioAssay.

Structures are written as SMILES. “And” between values parts separate entries of the source, which are not always exact repeats. Identical values can stand only once. The source made the active and inactive calls.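 The calls were made as follows, unless noted: active = inhibition at or above 50% relative to wild type and mutant plate controls; inactive = inhibition below 50%.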

Alpha-2C adrenergic receptor (Homo sapiens), sequence (P18825 whole entry, looked up): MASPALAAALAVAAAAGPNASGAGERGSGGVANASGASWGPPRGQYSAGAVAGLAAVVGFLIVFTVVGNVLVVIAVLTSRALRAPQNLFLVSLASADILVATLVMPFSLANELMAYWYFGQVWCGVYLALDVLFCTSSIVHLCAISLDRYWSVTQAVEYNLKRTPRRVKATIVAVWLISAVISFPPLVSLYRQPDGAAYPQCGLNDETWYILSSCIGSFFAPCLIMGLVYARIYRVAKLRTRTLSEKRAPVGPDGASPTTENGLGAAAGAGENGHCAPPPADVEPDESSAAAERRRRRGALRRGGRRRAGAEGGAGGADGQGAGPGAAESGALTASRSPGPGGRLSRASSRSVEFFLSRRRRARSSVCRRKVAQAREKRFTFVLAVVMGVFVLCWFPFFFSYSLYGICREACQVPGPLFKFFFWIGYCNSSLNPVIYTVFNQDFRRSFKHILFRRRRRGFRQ
Voltage-gated potassium channel subunit beta-2 (Rattus norvegicus), sequence (P62483 whole entry, looked up): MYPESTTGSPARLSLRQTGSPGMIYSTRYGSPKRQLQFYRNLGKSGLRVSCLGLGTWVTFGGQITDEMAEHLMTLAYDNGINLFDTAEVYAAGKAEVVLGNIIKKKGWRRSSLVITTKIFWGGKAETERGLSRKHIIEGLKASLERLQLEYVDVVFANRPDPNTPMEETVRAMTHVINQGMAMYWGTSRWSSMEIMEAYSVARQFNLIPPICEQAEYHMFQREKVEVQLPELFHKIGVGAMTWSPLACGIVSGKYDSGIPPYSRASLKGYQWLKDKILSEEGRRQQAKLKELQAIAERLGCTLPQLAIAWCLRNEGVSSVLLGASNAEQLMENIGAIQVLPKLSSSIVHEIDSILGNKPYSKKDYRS
Dual specificity protein phosphatase 6 (Homo sapiens), sequence (Q16828 whole entry, looked up): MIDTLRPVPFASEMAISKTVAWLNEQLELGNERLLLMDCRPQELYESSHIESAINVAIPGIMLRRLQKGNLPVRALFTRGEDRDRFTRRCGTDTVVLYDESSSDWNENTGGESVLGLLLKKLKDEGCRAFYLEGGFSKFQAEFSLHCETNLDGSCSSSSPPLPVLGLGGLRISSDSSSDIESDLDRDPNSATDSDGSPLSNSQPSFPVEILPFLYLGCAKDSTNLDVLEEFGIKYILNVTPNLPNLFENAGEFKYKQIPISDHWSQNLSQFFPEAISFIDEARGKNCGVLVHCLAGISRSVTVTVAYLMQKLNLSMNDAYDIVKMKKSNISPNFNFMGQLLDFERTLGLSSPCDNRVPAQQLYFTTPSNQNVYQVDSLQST
Muscarinic acetylcholine receptor M4 (Homo sapiens), sequence (P08173 whole entry, looked up): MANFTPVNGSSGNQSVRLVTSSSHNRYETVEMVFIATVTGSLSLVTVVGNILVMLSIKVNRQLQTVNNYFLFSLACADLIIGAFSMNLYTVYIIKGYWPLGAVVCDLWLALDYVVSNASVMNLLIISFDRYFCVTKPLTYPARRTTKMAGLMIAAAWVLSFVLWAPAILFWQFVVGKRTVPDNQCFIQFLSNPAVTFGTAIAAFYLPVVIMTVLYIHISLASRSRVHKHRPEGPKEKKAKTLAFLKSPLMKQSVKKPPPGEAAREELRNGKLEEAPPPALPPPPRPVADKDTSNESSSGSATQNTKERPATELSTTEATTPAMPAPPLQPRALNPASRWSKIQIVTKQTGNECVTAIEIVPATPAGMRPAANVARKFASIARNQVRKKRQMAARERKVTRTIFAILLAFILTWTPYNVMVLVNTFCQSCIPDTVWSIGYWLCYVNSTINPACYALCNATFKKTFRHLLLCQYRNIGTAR

Turning to `NCC(CC(=O)O)c1ccc(Cl)cc1` (stereo not given), the cell count in assay [1] came out at 601. The inhibition (in general, the drop in the measured response relative to a control, in per cent) in [1] is -13.8% (inactive); in assay [3], -102% (inactive); in assay [5], 9.37% (inactive); in assay [10], -1.51% (inactive) and 3.49% (inactive); in [11], 13.4% (inactive); in assay [12], 26.4% (inactive). Also, in [2], the inhibition of aggregation is -0.4% (inactive). For the same compound, the nuclei count in assay [2] turned out to be 95.6%; in [3], 112%. Besides, the values for the z-score in assay [4] (setting [14]), in [4] (setting [15]) and in [4] (setting [16]) were -0.759, 1.88 and 0.491, respectively. In addition, the fluorescence slope in [6] was -0.448 (inactive). Also, the NADPH fluorescence slope in assay [7] was -4.9e-05 (inactive). Moreover, the slope in assay [8] was 0.00441 (inactive). In addition, in [9], the compound was called inactive.
In turn, `O=c1[nH]c(=O)n(-c2cccc3ccccc23)c(O)c1C=NCCCn1ccnc1` returned a cell count in assay [1] of 430. Further, the inhibition is 2.6% (inactive) in assay [1]; -19% (inactive) in assay [3]; -5.95% (inactive) in assay [5]; -5.53% (inactive) in assay [10]; 19% (inactive) in assay [11]; 17.8% (inactive) in [12]. Moreover, the inhibition of aggregation in [2] is -2.6% (inactive). The values for the nuclei count in assay [2] and in assay [3] were 113% and 71.8%, respectively. In addition, the z-score in assay [4] (setting [14]) is 0.0574; in assay [4] (setting [15]), -0.666; in assay [4] (setting [16]), -0.681. The fluorescence slope in assay [6] was -0.411 (inactive); in assay [13], 0.00656 (inactive). Also, the NADPH fluorescence slope in [7] is -2.1e-05 (inactive). Besides, in [8], the slope was 0.00458 (inactive). Moreover, in [9], the call was inactive.
Consider `c1ccc(Cn2ccnc2)cc1`, for which, in [1], the cell count was 630. Besides, the inhibition in assay [1] was 3.1% (inactive); in assay [3], -120% (inactive); in assay [5] it was 8% (inactive); in [10] it was -7.16% (inactive); in assay [11], 20.5% (inactive); in assay [12] it was 27.2% (inactive). Further, the inhibition of aggregation in [2] was 16.2% (inactive). The nuclei count in assay [2] amounted to 94.6%; in assay [3], 130%. Also, the figures for the z-score in assay [4] (setting [14]), in assay [4] (setting [15]) and in assay [4] (setting [16]) were 1.25, -0.35 and 1.06, respectively. Besides, the fluorescence slope in [6] is -0.486 (inactive). The NADPH fluorescence slope in assay [7] was 3.7e-06 (inactive). Moreover, the slope in [8] was 0.00411 (inactive). Also, the result in assay [9] was inactive.
In turn, `CC(C)[C@@]1(NC(=O)[C@@H]2C=C3c4cccc5[nH]cc(c45)C[C@H]3N(C)C2)O[C@@]2(O)[C@@H]3CCCN3C(=O)[C@H](Cc3ccccc3)N2C1=O` showed a cell count in assay [1] of 584. In addition, the inhibition is -0.4% (inactive) in assay [1]; -22.9% (inactive) in assay [3]; 10.2% (inactive) in assay [5]; 1.14% (inactive) and 21.5% (inactive) in assay [10]; 22% (inactive) in assay [11]; 13.1% (inactive) in assay [12]. The inhibition of aggregation in assay [2] was 7.1% (inactive). Besides, the nuclei count in assay [2] was determined as 99.7%; in [3], 114%. Moreover, the z-score in assay [4] (setting [14]) is 0.234; in [4] (setting [15]), 0.806; in [4] (setting [16]), -0.53. In assay [6], the fluorescence slope is -0.477 (inactive). For the same compound, the NADPH fluorescence slope in [7] is -1e-05 (inactive). Besides, in [8], the slope was 0.00405 (inactive).
On to `COP(=O)(OC)C(O)C(Cl)(Cl)Cl` (stereo not given), for which the cell count in assay [1] was determined as 659. Also, the inhibition was 4.7% (inactive) in assay [1]; -58.1% (inactive) in assay [3]; 23.4% (inactive) in [5]; 12.4% (inactive) in [10]; 17.5% (inactive) in assay [11]; 39.8% (inactive) in assay [12]. The inhibition of aggregation in assay [2] is -21.7% (inactive). For the same compound, the nuclei count in assay [2] is 104%; in assay [3] it was 126%. Further, the z-score in assay [4] (setting [14]) was -0.465; in assay [4] (setting [15]), 1.59; in assay [4] (setting [16]) it was 0.972. Further, the fluorescence slope in [6] is -0.462 (inactive). Moreover, in assay [7], the NADPH fluorescence slope is -6e-05 (inactive). For the same compound, the slope in assay [8] was 0.00473 (inactive). Moreover, the result in [9] was inactive.
